Test results taken from the supplement of paper PMC12645437, “Orthogonal IMiD-Degron Pairs Induce Selective Protein Degradation in Cells” (ACS Chemical Biology, 2025).
The full ranking holds about 8,300 sequences; the median of “log2 fold change of degron read counts, EGFP-low vs EGFP+ sorted cells (limma voom), compound-induced degradation” is about -1.1, and the highest 2% start at about 3.2. The sample as a whole holds a higher share of the highest values than the screen did.

T1: CRBN, Q96SW2
T1 chain: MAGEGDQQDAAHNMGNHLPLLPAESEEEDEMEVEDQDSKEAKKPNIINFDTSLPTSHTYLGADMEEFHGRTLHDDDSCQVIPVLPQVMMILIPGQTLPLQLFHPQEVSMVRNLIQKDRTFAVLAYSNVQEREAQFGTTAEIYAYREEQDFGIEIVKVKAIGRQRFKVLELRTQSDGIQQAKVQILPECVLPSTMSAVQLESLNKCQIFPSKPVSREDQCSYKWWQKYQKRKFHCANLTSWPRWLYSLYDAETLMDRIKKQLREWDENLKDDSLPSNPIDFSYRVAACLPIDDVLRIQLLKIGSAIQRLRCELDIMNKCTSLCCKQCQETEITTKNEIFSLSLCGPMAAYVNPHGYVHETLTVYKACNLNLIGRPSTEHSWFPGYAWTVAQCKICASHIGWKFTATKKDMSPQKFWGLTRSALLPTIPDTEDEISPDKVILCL


Target: T1, CRBN, Q96SW2
Assay: log2 fold change of degron read counts, EGFP-low vs EGFP+ sorted cells (limma voom), compound-induced degradation; higher = more compound-induced degradation of the degron-EGFP fusion; degrons are variants of IKZF1/3 zinc finger 2; compound dose not given here
Conditions: Jurkat, 18 h
[1] = compound: compound 19 (5-tert-butyl-thalidomide)
[2] = compound: compound 22 (5-morpholino-thalidomide)
[3] = compound: compound 33 (diphenyl IMiD analogue)
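Note: pooled lentiviral library of zinc finger degron-EGFP fusions in mCherry-positive Jurkat cells, FACS-sorted after compound exposure, with degron abundance counted by next-generation sequencing.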

Sequence | log2 fold change of degron read counts [1] | log2 fold change of degron read counts [2] | log2 fold change of degron read counts [3] | log2 fold change of degron read counts (compound: thalidomide)
FVCNVCGARFTQKGNLLRHIKL [46F_47V_49N_50V_52G_53A_54R_55F_67L_, Q9UKT9] | -0.689 | 0.0526 | -0.518 | 0.565
FDCEICGHAFTQKGNLLRHIKL [46F_47D_49E_50I_52G_53H_54A_55F_67L_, Q9UKT9] | -2.17 | -2.36 | -2.99 | -2.62
FQCEICGHAFTQKGNLLRHIKL [46F_47Q_49E_50I_52G_53H_54A_55F_67L_, Q9UKT9] | -3.35 | -3.01 | -2.87 | -1.5
FGCNQCGRAFTQKGNLLRHIKL [46F_47G_49N_50Q_52G_53R_54A_55F_67L_, Q9UKT9] | -2.18 | -2.21 | -2.02 | -1.91
FSCEICGRSFTQKGNLLRHIKL [46F_47S_49E_50I_52G_53R_54S_55F_67L_, Q9UKT9] | -1.46 | -2.51 | -1.36 | -1.71
FTCPICGHQFTQKGNLLRHIKL [46F_47T_49P_50I_52G_53H_54Q_55F_67L_, Q9UKT9] | 0.276 | 0.993 | 2.35 | 2.28
FLCDQCGASFTQKGNLLRHIKL [46F_47L_49D_50Q_52G_53A_54S_55F_67L_, Q9UKT9] | -2 | -2.92 | -1.43 | -3.07
FMCEICGRCFTQKGNLLRHIKL [46F_47M_49E_50I_52G_53R_54C_55F_67L_, Q9UKT9] | -2.91 | -2.9 | -1.29 | -1.79
FTCDQCGAFFTQKGNLLRHIKL [46F_47T_49D_50Q_52G_53A_54F_55F_67L_, Q9UKT9] | -2.38 | -2.78 | -2.11 | -2.23
FVCPICGAEFTQKGNLLRHIKL [46F_47V_49P_50I_52G_53A_54E_55F_67L_, Q9UKT9] | 0.162 | 2.31 | 1.62 | 2.6
FQCNICGAEFTQKGNLLRHIKL [46F_47Q_49N_50I_52G_53A_54E_55F_67L_, Q9UKT9] | -1.13 | 0.376 | 1.25 | 3.24
FSCPICGAEFTQKGNLLRHIKL [46F_47S_49P_50I_52G_53A_54E_55F_67L_, Q9UKT9] | 1.92 | 1.11 | 1.41 | 1.11
FYCNICGAEFTQKGNLLRHIKL [46F_47Y_49N_50I_52G_53A_54E_55F_67L_, Q9UKT9] | 1.9 | 1.64 | 0.908 | -1.03
FNCNICGAEFTQKGNLLRHIKL [46F_47N_49N_50I_52G_53A_54E_55F_67L_, Q9UKT9] | -0.383 | -1.22 | -0.688 | -0.836
FQCPICGAEFTQKGNLLRHIKL [46F_47Q_49P_50I_52G_53A_54E_55F_67L_, Q9UKT9] | 1.17 | 1.71 | 2.51 | 3.61
FTCPQCGAWFTQKGNLLRHIKL [46F_47T_49P_50Q_52G_53A_54W_55F_67L_, Q9UKT9] | -1.97 | -1.41 | 0.47 | -0.222
FHCPICGHTFTQKGNLLRHIKL [46F_47H_49P_50I_52G_53H_54T_55F_67L_, Q9UKT9] | -2.42 | -2.36 | -1.31 | -1.65
FQCNQCGHKFTQKGNLLRHIKL [46F_47Q_49N_50Q_52G_53H_54K_55F_67L_, Q9UKT9] | -3.13 | -3.72 | -2.89 | -2.56
